The list is not random: actives were taken first. Their share in the collection is about 7.5%.
KinaseGlo FLuc: counter-screen: inhibitors of Kinase-Glo firefly luciferase. Q27757. Potency, µM (highest dose often 38.3 µM), inactives show at the highest dose activity change, negative = inhibition, usual class: inhibitors. Kinase-Glo luciferase, ATP luminescence, 8 min. hit rate 0.28% among 200,000; further: on the % scale 0 is the no-effect control and ±100 the full control effect; nearly all actives have a fitted effect of over 60% in size
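Light output from Kinase-Glo luciferase with luciferin and 10 uM ATP in 50 mM imidazole pH 7.2, KCl, MgCl2, Tween 20, BSA; compound pin-delivered, 8-min ambient incubation, then luminescence read.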
NPC1 promoter act: activators of NPC1 promoter; Huh7 NPC1 promoter luciferase reporter, 24 h; Potency, µM (highest dose often 9.22 µM), without a hit: at the top dose activation, most hits filed as activators; hit rate 2.4% among 320,000; AID 485313; further: % of control where 0% means no effect; nearly all actives have a fitted effect of over 60% in size
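Luminescence read-out of NPC1 promoter-driven luciferase in stably transfected Huh7 cells; compounds delivered in DMSO and left 24 h at 37C, 5% CO2, qHTS titration format.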
Rab9 promoter act: activates the Rab9 promoter | Huh7 Rab9 promoter-luciferase reporter, luminescence, 24 h | Potency, µM (titrated, usually from 9.22 µM), for the others: at the highest dose activation, negative = inhibition, most hits filed as activators | hit rate 2.8% among 320,000; further: % of control where 0% means no effect; nearly all actives have a fitted effect of over 60% in size
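Using Huh7 cells stably transfected with Rab9 promoter–luciferase, compounds were incubated 24 h at 37 °C, 5% CO2; luciferase luminescence was read 10 min after reagent addition.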
FLuc modulator: inhibits or activates purified firefly luciferase, miR-21 counter-screen; P08659; purified FLuc, Km substrates, luminescence inhibition; Potency, µM (top dose mostly 57.5 µM), for the others: at the top dose activity change, negative = inhibition, most hits filed as inhibitors; hit rate 6.9% among 360,000; AID 588342;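 further: plate controls were vehicle for no effect and reference inhibitor for full effect; nearly all actives have a fitted effect of over 55% in size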
Target sequence (P08659 whole entry, looked up): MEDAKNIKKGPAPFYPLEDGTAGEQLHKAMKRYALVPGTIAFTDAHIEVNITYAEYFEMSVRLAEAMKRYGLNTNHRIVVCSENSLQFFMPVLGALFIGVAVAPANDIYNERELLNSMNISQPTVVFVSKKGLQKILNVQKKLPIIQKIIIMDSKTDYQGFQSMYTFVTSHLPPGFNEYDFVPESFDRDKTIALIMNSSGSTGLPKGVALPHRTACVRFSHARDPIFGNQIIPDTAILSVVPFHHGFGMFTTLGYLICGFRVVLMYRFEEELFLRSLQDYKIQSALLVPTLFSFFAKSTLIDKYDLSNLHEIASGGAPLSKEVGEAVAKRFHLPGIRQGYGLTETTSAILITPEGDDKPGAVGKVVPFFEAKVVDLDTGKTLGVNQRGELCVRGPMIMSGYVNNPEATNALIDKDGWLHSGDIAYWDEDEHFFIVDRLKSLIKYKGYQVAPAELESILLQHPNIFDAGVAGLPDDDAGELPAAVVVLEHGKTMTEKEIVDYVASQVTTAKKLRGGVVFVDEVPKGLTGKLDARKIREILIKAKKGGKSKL
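Biochemical qHTS of compounds, final roughly 60 µM downward over six points, against 10 nM purified firefly luciferase using Km concentrations of substrates (10 uM D-luciferin, 10 uM ATP) in Tris acetate pH 7.5 buffer; luminescence output.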
SMN2 splice up: increases expression of the SMN2 splice variant. Potency, µM (titrated, usually from 46.1 µM), inactives show top-dose activity change, positive = activation, actives largely listed as activators. hit rate 2.8% among 210,000. HEK293 SMN2-luciferase splicing reporter, luminescence, 30-36 h; further: % of control where 0% means no effect; nearly all actives have a fitted effect of over 55% in size
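HEK293 cells carry an SMN2 […]–luciferase reporter in which exon 7 inclusion puts luciferase in frame. Cells were plated 10-12 h before compound addition, then incubated 30-36 h at 37C. ONE-Glo luminescence was read; sodium butyrate at 4.5 mM final served as control.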
ELG1 genotox: genotoxicity induction in ELG1-luciferase HEK293T cells. Potency, µM (titrated, usually from 46 µM), without a hit: top-dose activity change, positive = activation, most hits filed as activators. AID 504466. HEK293T ELG1-luciferase reporter, luminescence, 16 h. hit rate 1.3% among 330,000; further: % of control where 0% means no effect; nearly all actives have a fitted effect of over 60% in size
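DMSO vehicle served as control against compound-treated ELG1-luciferase HEK293T cells; exposure lasted 16 hr at 37 °C and 5% CO2, followed by ONE-Glo luminescence detection after 30 min.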
Active calls of the source: *; u = inconclusive; x = no result given; [ ] = another dose, or the depositor's remark. The call rests on the fitted dose curve; in most records, active means well fitted curve in the direction sought with a large enough effect; inconclusive means small, poorly fitted or top-dose-only effect, or another doubt; inactive means no such curve, though single readings can be large; an effect the other way counts as inactive or inconclusive. Potency means the concentration at half of the fitted maximal effect.

SMILES	KinaseGlo FLuc	NPC1 promoter act	Rab9 promoter act	FLuc modulator	SMN2 splice up	ELG1 genotox
O=C(COc1ccc(F)cc1)Nc1nccs1	u	2µM*	1µM*	7.6µM*	11µM*	u
O=C(NCCc1ccccc1)c1noc2c1CCCCC2	-4%	2.5µM*	3.5µM*	8.5µM*	u	u
Cc1cccc2c(N=NC(=O)c3ccc(NS(=O)(=O)c4cccs4)cc3)c(O)[nH]c12	x	u	u	0.43µM*	x	14%
COc1ccccc1C(=O)Nc1nc(-c2ccccc2)ns1	x	x	x	u	9%	x
O=C(N/N=C/C(Br)=C/c1ccccc1)c1cccs1	-2%	2.2µM*	0.89µM*	1.5µM*	x	u
O=[N+]([O-])c1ccc(C2Oc3ccccc3C3CC(c4ccccc4)=NN32)s1 (stereo not drawn)	3%	-2%	20%	9.5µM*	25µM*	u
CC(C)OCCCn1c(SCc2ccccc2C#N)nc2c(sc3ccccc32)c1=O	x	x	x	-4%	x	x
COc1cccc(C(=O)Nc2ccc(Cl)c(C(F)(F)F)c2)c1	4%	2%	u	21µM*	-5%	1%
Cn1c(Cl)c(C(=O)Nc2ccccc2)c2ccccc21	-8%	u	2%	15µM*	-4%	3%
CC(C)Oc1cccc(-c2cc(C(=O)NC(=S)N(C)c3ccccc3C(=O)O)c3ccccc3n2)c1	0%	1%	-1%	2.7µM*	18%	3%
O=c1c2c(nc3cc(-c4ccc(F)cc4)[nH]n13)CCCC2	-28%	u	0.45µM*	1.5µM*	u	2.3µM*
CCn1cnc2sc(-c3ccccc3)cc2c1=O	-4%	1.3µM*	2.8µM*	6µM*	10µM*	3.7µM*
O=C(O)c1cccc([N+](=O)[O-])c1	x	x	x	x	0%	x
[C-]#[N+]c1cc(-c2ccncc2)c(C)[nH]c1=O	x	x	x	x	7%	x
CCOc1ccc(-n2cc(-c3ccccc3)c3c(NCc4ccc(F)cc4)ncnc32)cc1	x	x	x	-3%	x	x
O=C(N/N=C/c1ccccn1)NC12CC3CC(CC(C3)C1)C2	x	u	u	17µM*	x	4%
COc1ccc(C2c3c(-c4ccccc4)n[nH]c3C(=O)N2c2ccc(C(=O)O)cc2)c(OC)c1 (stereo not drawn)	x	x	x	u	2%	x
COc1cc2c(cc1C(F)(F)F)N(C(=O)Nc1cc(F)cc(-c3cccnc3)c1)CC2	-4%	x	x	x	-18%	x
O=C(Nc1ccccc1)C(=O)Nc1cccnc1	x	0.5µM*	0.4µM*	3µM*	x	u
COc1ccc(OCc2cc(C(=O)NC3CCOC(C)(C)C3)no2)c2ccccc12 (stereo not drawn)	x	2.8µM*	3.5µM*	8.5µM*	x	u
Cc1cc(N/C=C/C(=O)c2cccs2)ccc1F	-12%	u	4µM*	0.95µM*	14µM*	2.9µM*
O=C(N/N=C/c1ccccc1)c1n[nH]c2c1CCCC2	-22%	0.56µM*	0.35µM*	3µM*	5µM*	u
CC(=O)c1ccc(NC(=O)Nc2cccnc2)cc1	x	2.5µM*	u	u	x	21µM*
O=c1cc(-c2ccc(F)cc2F)[nH]c2ccc(F)cc12	1%[39.9 µM]	x	x	x	x	x
COc1cc(Cl)c(C)cc1NC(=O)CSc1cc(=O)n(C)c2cc(Cl)ccc12	x	x	x	-4%	13%	x
SMILES	KinaseGlo FLuc	NPC1 promoter act	Rab9 promoter act	FLuc modulator	SMN2 splice up	ELG1 genotox
CC(C)COc1ccc(-c2nnn(CC(=O)N3CCCC3)n2)cc1	3%	18%	20%	12µM*	9%	u
C/C(=N\NC(=O)COc1ccccc1F)c1cc2ccccc2o1	2%	u	u	11µM*	u	u
O=C(NC1CCCCCC1)C(=S)NCCc1ccccc1	-1%	10%	26%	u	23%	8%
CCOc1ccccc1NC(=O)CSC1=Nc2ccccc2C2=NC(CC(=O)NC3CCCCC3)C(=O)N12 (stereo not drawn)	x	x	x	-15%	2%	x
O=c1[nH]c(/C=C/c2cccc3ccccc23)nc2ccccc12	6%	18%	u	-3%	15%	15%
CCOc1ncccc1C(=O)Nc1ccc2c(C)cc(=O)oc2c1	-5%	3.5µM*	u	0%	-11%	2%
O=[N+]([O-])c1ccccc1-c1ccc(C(=S)N2CCCC2)o1	-9%	u	2.8µM*	21µM*	11µM*	-6%
COc1ccc(C(C)=O)cc1COC(=O)c1cnc(C)cn1	-3%	-4%	-3%	-2%	2.2µM*	2%
O=C(COc1ccc(Cl)cc1)NCCc1csc(-c2ccc(C(F)(F)F)cc2)n1	x	x	x	4%	x	x
COC(=O)C1=C(O)/C(=C\c2ccc(CNC(=O)C(=O)Nc3ccc(C)cc3)o2)N=C1C	2%	1%	0%	6.7µM*	-20%	8%
CCOC(=O)c1c(C)[nH]c(N=Nc2ccc(C)cc2C)c1C	2%	u	0.25µM*	15µM*	11%	u
O=C(Nc1ccc(-n2cnnn2)cc1)c1cn2ccccc2n1	x	1.6µM*	1.6µM*	u	x	u
Cc1ccc(C)c(CN2C(=O)c3ccccc3S(=O)(=O)c3ccc(C(=O)NCc4ccccc4)cc32)c1	x	x	x	0%	17%	x
O=C(CSc1nc2ccccc2s1)CSc1nc2ccccc2s1	-5%	6%	-4%	-2%	19%	2%
N/C(=N\OC(=O)Cc1ccccc1)c1ccccn1	-5%	12%	11%	17µM*	20%	10%
Cc1ccc(NC(=O)CCC(=O)N2Cc3ccccc3Oc3ncccc32)cc1F	x	x	x	-16%	x	x
COc1cc(/C=C2\CC/C(=C\c3ccc(OCCO)c(OC)c3)C2=O)ccc1OCCO	5%	-3%	-2%	-9%	-24%	-4%
O=C(Nc1ccccc1C(F)(F)F)c1ccccn1	-2%	-1%	-5%	u	-1%	8%
COc1ccc(/C=N/Nc2nc(-c3cccnc3)nc3ccccc23)c(OC)c1	x	1%	1%	2.4µM*	x	-10%
Cc1ccc(NC(=O)C2CCCN(C(=O)c3cnn(-c4ccccc4)c3-n3cccc3)C2)cc1 (stereo not drawn)	x	x	x	-15%	14%	x
Cc1ccc(SCc2nc(-c3ccc(C(=O)NCc4ccc(Cl)cc4)cc3)oc2C)cc1	x	x	x	4%	x	x
Cc1c(C(=O)Nc2ccc3c(c2)OCCO3)sc2ncnc(N3CCCCC3C)c12 (stereo not drawn)	x	-2%	-1%	11µM*	x	-11%
NS(=O)(=O)c1cccc(NC(=O)c2cc(=O)c3ccccc3o2)c1	x	-1%	-1%	-9%	x	-1%
O=C1N/C(=N\N=C\c2ccc3ncccc3c2)SC1Cc1ccc(SC(F)F)cc1 (stereo not drawn)	-3%	u	u	0.54µM*	13µM*	u
CCOc1ccccc1NC(=O)Cn1c(=O)n(Cc2ccc(OC)cc2)c(=O)c2oc3ccccc3c21	x	x	x	-5%	x	x
Oc1ccc(-c2csc(Nc3ccccn3)n2)c(O)c1	x	1.8µM*	3.2µM*	4.8µM*	x	9.2µM*

Source: PubChem (National Center for Advancing Translational Sciences (NCATS))
